MEKK3 PB1 HTS: modulators of MEKK3-MEK5 PB1 binding, primary screen, biochemical, wildtype MEKK3, multiplex bead flow cytometry, Alexa488-MEK5 | Mitogen-activated protein kinase kinase kinase 3 (Homo sapiens), Q99759 | bead-based flow cytometry, Alexa488-MEK5 binding to MEKK3; actives lie on both sides; 0 = blocked by unlabeled MEK5, 100 = vehicle | binding response (% of control), % at 10 µM | hit rate 1.4% among 290,000 | AID 1529, 2009;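 active = binding response more than 3 SD above or below the average of its plate-row segment, actives on both sides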;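 also: Alexa488 bead fluorescence after subtracting the streptavidin-only scavenger bead signal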
CHT inh: inhibitors of human choline transporter CHT; High affinity choline transporter 1 (Homo sapiens), Q9GZV3; B-score at 10 µM; AID 488975, 2010; CHT-expressing cells, membrane potential dye, choline response; hits give low values; hit rate 0.86% among 310,000;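 active = B-score over 3 SD under the library average, and starting fluorescence ratio not unusually high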;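 also: choline stimulus applied at its EC90 after an EC20 pre-addition; B-score computed on integrated fluorescence ratio after choline addition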
Target sequence (Q9GZV3 whole entry, looked up): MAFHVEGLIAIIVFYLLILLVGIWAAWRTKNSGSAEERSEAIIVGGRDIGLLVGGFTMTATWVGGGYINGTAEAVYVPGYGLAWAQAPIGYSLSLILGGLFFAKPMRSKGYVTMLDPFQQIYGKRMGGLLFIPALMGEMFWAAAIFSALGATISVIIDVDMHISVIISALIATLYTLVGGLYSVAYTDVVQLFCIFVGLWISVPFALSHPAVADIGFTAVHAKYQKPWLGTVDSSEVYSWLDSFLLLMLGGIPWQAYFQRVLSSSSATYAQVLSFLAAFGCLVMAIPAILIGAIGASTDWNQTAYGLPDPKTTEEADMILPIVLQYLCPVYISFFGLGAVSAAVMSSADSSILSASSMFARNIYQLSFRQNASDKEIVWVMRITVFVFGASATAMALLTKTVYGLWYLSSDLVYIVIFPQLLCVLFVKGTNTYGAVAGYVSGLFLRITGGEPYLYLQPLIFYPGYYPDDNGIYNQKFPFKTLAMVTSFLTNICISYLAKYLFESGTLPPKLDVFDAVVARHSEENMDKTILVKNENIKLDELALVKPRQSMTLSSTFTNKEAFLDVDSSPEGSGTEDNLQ
MEKK2wt PB1 HTS: modulators of MEK5 binding to wildtype MEKK2, primary screen, biochemical, multiplex bead flow cytometry, Alexa488-MEK5; Mitogen-activated protein kinase kinase kinase 2 (Homo sapiens), Q9Y2U5; Alexa488-MEK5 binding to MEKK2 WT; actives lie on both sides; binding response (% of control), % at 10 µM; hit rate 1.1% among 290,000; AID 1531, 2009; in the data active = binding response below about 67% or above about 130%
CHT PAM: CHT positive allosteric modulators, primary screen, cell-based, membrane potential dye, choline EC20; High affinity choline transporter 1 (Homo sapiens), Q9GZV3; CHT-expressing cells; hits give high values; LV-AA mutant CHT in HEK293 cells; B-score at 10 µM; hit rate 0.49% among 310,000; AID 488977, 2010;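 active = initial fluorescence not abnormally high and integrated response B-score, plate-corrected, over 3 SD above library mean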
SUMO Mot1 rescue: yeast Mot1-301 growth rescue at high temperature, primary screen, SUMOylation pathway inhibitor project, S. cerevisiae, ATP luminescence, 38.5C | S. cerevisiae Mot1-301 growth rescue; percent above DMSO median, 100 means doubled | hit rate 1% among 320,000 | growth rescue, % at 18.8 µM;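 active = every valid replicate shows activation above 250% relative to neutral control wells; inactive = the rest, any valid replicate at or below 250%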;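 also: OY570 slx delta 5 strain wells were the positive control but not used for scaling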
MEKK2 mut-MEK5: MEK5 binding signal on mutant MEKK2 PB1, primary screen, biochemical, multiplex bead flow cytometry, Alexa488-MEK5; Alexa488-MEK5 binding to MEKK2 mutant; hit rate 0.35% among 290,000; AID 1530, 2009; percent response, % at 10 µM; in the data active = percent response above about 24%, passing the limit was not always enough
CHT block conf: CHT inhibitors, confirmation, cell-based, membrane potential dye, duplicate; shares compounds with CHT inh; CHT-expressing cells, choline membrane potential dye; LV-to-AA substituted CHT, HEK293 cells; CHT activity remaining % of control (hits give low values), % at 10 µM; hit rate 70% among 2,400;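 active = choline transporter activity left, mean of duplicates at 10 µM, below buffer-only control mean minus 3 SD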;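 also: depolarization triggered by choline at its EC90 following an EC20 pre-addition; 0% = hemicholinium-3 full block and 100% = buffer-only control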
HEK293 CHT ctr: membrane potential effects in parental HEK293, counter-screen for CHT inhibitor project, cell-based, membrane potential dye; shares compounds with CHT inh; choline response; active = decrease or increase beyond buffer ±3SD; membrane potential ratio readout (active if shifted either direction beyond buffer ±3SD; no single direction) at 10 µM; hit rate 4% among 2,400; AID 493222, 2011;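 also: parental cells lack the transporter so any hit is non-specific; ratio is peak minus trough fluorescence over baseline after EC90 choline challenge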
The depositor's hits bear a star; i = inactive; . = not tested or not shown; [ ] = dose if it differs, or a comment. A selection: hits, their analogues and other compounds. The true share with any hit is near 4.1%.

SMILES	MEKK3 PB1 HTS	CHT inh	MEKK2wt PB1 HTS	CHT PAM	SUMO Mot1 rescue	MEKK2 mut-MEK5	CHT block conf	HEK293 CHT ctr
Cc1ccc2c(c1)C(=O)N1[C@H]3c4cc(C)ccc4OC[C@@H]3[C@H](c3ccccc3)[C@]1(C)C(=O)N2	.	.	.	.	156.1	.	.	.
Cc1cc(C)cc(N(C(C)C(=O)N2CCCC2)S(C)(=O)=O)c1 (configuration not stated)	106.0	i	106.0	i	12.4	2.0	.	.
COc1ccc(-c2cc(C(=O)NCc3ccco3)c3ccccc3n2)c(OC)c1	93.0	i	84.0	i	-4.5	-11.0	.	.
CC(C)(C)NS(=O)(=O)c1ccc(N2C(=O)c3ccccc3C2=O)cc1	102.0	-7.5*	99.0	i	-5.0	1.0	60.5%*	i
Cc1ccccc1C(=O)N1CCCN(C(=O)c2ccccc2C)CC1	104.0	-6.81*	106.0	i	7.8	1.0	i	i
CC1CCN(c2c(NCC3CCC(C(=O)NCc4ccccc4)CC3)c(=O)c2=O)CC1 (configuration not stated)	110.0	i	100.0	i	-6.8	-2.0	.	.
O=C(CCC1CCCC1)NCCCNC(=O)CCC1CCCC1	94.0	-6.47*	101.0	i	-10.0	5.0	37.9%*	i
O=C(COc1ccccc1/C=C1\SC(=O)NC1=O)Nc1ccccc1	101.0	-5.72*	103.0	i	4.1	-1.0	51.5%*	i
CCOc1ccc(CC(=N)C2=C(O)CC(C)(C)CC2=O)cc1OCC	108.0	i	101.0	i	.	0.0	.	.
Cc1ccnc(SCc2cc(=O)c(OC(=O)c3ccc(S(=O)(=O)N(C)C)cc3)co2)n1	122.0	-6.47*	107.0	i	-19.4	1.0	57.6%*	i
O=C(/C=C/c1ccc(F)cc1)Nc1cccc(S(=O)(=O)N2CCOCC2)c1	.	.	.	.	24.3	.	.	.
COc1ccccc1NC(=O)C1CCCN(c2ncnc3c2nc2n3CCCCC2)C1 (configuration not stated)	95.0	-6.8*	93.0	i	338.4	-10.0	5.7%*	i
COc1ccc(C(=O)Nc2ccc(N3CCN(C)CC3)cc2)cc1	94.0	i	97.0	i	-6.1	5.0	.	.
O=C(Cc1ccccc1F)c1ccc(O)cc1O	105.0	-6.19*	105.0	i	-4.5	4.0	45.1%*	i
OCCN(CCO)Cc1csc2ccccc12	91.0	i	93.0	i	-10.5	-3.0	.	.
Cc1cc(C)n2nc(SCc3nnc(SCc4ccccc4)s3)nc2n1	89.0	-6.05*	88.0	i	-5.3	-9.0	i	i
O=C(CSc1nnc(C2CCCCC2)n1Cc1ccccc1)NCc1ccco1	97.0	i	95.0	i	3.4	1.0	.	.
O=C(O)CC/C(=N\Nc1ccccc1[N+](=O)[O-])c1cccs1	103.0	-5.67*	104.0	i	16.0	7.0	48.1%*	2.86*
NC(=O)c1c(NC(=O)CN2C(=O)NC(Cc3ccccc3)C2=O)sc2c1CCC2 (configuration not stated)	103.0	-6.3*	97.0	i	15.6	12.0	61.6%*	i
O=C1CSC(=S)N1/N=C/c1c(F)cccc1F	100.0	-5.58*	96.0	i	-2.7	-2.0	70.9%*	i
O=C(Nc1ccccc1C(=O)NCCCN1CCOCC1)c1ccc(F)cc1	1.0*[inhibitor]	-7.94*	-2.0*[inhibitor]	i	-9.0	-13.0	37.6%*	i
Cc1nc2sccn2c(=O)c1S(=O)(=O)N1CCN(c2ccc(F)cc2)CC1	102.0	i	103.0	i	-10.0	0.0	.	.
CC1=NOC(=O)/C1=C/c1ccc(O)c(Cl)c1	101.0	-8.62*	103.0	i	12.6	4.0	26.8%*	i
COc1cc(NC(=O)CSc2ncnc3sc4c(c23)CCC(C)C4)c(C(=O)O)cc1OC (configuration not stated)	96.0	-6.3*	96.0	i	21.8	-1.0	69.8%*	i
O=C(NCCc1ccccn1)c1cc(-c2ccc(Cl)c(Cl)c2Cl)nc2ccccc12	105.0	i	121.0	i	-7.8	19.0	.	.
SMILES	MEKK3 PB1 HTS	CHT inh	MEKK2wt PB1 HTS	CHT PAM	SUMO Mot1 rescue	MEKK2 mut-MEK5	CHT block conf	HEK293 CHT ctr
COc1cc(Br)c(C2C(C#N)=C(N)Oc3n[nH]c(-c4cccnc4)c32)cc1OC (configuration not stated)	126.0	i	108.0	i	46.4	-1.0	.	.
S=C(Nc1ccc(Cc2ccncc2)cc1)Nc1cccc(Cl)c1	110.0	-6.6*	111.0	i	366.1	3.0	i	i
COc1ccccc1OCC(=O)N1CCC2(CC1)CC(=O)c1ccccc1O2	.	i	.	i	178.8	.	.	.
O=C(O)c1ccc(-c2nc(-c3ccccc3Cl)cs2)cc1	100.0	-5.43*	101.0	i	-8.9	4.0	39.5%*	i
CC1CCCCC1NS(=O)(=O)c1ccc2c(c1)CC(=O)N2C (configuration not stated)	98.0	i	100.0	i	1.2	-3.0	.	.
COC(=O)c1cc(NC(=O)Cn2c(=O)oc3ccccc32)cc(C(=O)OC)c1	99.0	i	100.0	i	7.9	-2.0	.	.
O=C(COC(=O)C1(c2ccccc2F)CCCC1)NCc1cccs1	104.0	i	98.0	i	-10.3	-1.0	.	.
c1ccc2c(c1)CC1(CCCC1)N=C2N1CCOCC1	97.0	i	101.0	i	15.2	-3.0	.	.
O=C(O)c1ccc(CSc2nnc(-c3cccnc3)n2-c2ccc(Br)cc2)cc1	84.0	i	88.0	i	-3.7	-3.0	.	.
C/C(=N/NC(=O)CNS(=O)(=O)c1ccc(C)cc1)c1cccc([N+](=O)[O-])c1	112.0	i	102.0	i	-19.6	-1.0	.	.
COc1ccc(C2(C(=O)Nc3ccc(S(=O)(=O)Nc4nc(C)cc(C)n4)cc3)CCCC2)cc1OC	101.0	-7.7*	101.0	i	-1.0	0.0	28.6%*	i
O=C(O)CC(Cc1ccc(Cl)cc1)C(=O)Nc1cc(Cl)ccc1Cl (configuration not stated)	102.0	-5.34*	97.0	i	5.2	-3.0	52.8%*	i
CCn1c(SCC(=O)Nc2cccc(C)n2)nc2c1c(=O)n(C)c(=O)n2C	84.0	i	78.0	i	-12.1	-10.0	.	.
O=S(=O)(NCC1CCCO1)c1ccc(Oc2ccccc2)cc1 (configuration not stated)	97.0	-5.57*	104.0	i	18.1	5.0	i	i
